The panel holds about 79,000 compounds, 15% with a hit somewhere; the sample as a whole holds those more often. Values without a mark were called inactive. The source made the active and inactive calls. Rule as the data show it: active = growth inhibition above about 70%; inactive = the rest.

Data on 10 compounds can be found in PubChem BioAssay (NCI).

Assay [1] in a line: NCI Yeast Anticancer Drug Screen. Data for the rad50 strain (AID 155).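 Also: 0% = growth of vehicle-only cultures of the same strain.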 The following applies: S. cerevisiae rad50 strain growth inhibition, stronger effect = higher value. The procedure, abridged: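 Inhibition values express reduced yeast growth in compound-treated cultures relative to vehicle-treated controls.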
Assay [2] can be described thus: NCI Yeast Anticancer Drug Screen. Data for the mec2-1 strain (AID 157). The note with it: S. cerevisiae mec2-1 strain, stronger effect = higher value. The essentials: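 Compounds were applied to mec2-1 yeast cells. Their growth was then compared with that of vehicle-treated cultures to give growth inhibition.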
Assay [3] is described as follows: NCI Yeast Anticancer Drug Screen. Data for the sgs1 mgt1 strain (AID 161).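 Also: 0% = growth of cultures given vehicle only.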 The following applies: S. cerevisiae sgs1 mgt1 strain, stronger effect = higher value. The essentials:
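Growth of a repair-deficient yeast mutant was monitored after compound treatment and expressed as inhibition relative to vehicle-treated cultures.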

Assay [4] can be described thus: NCI Yeast Anticancer Drug Screen. Data for the cln2 rad14 strain (AID 165).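 Also: 0% = growth equal to vehicle treated cultures.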 The following applies: S. cerevisiae cln2 rad14 strain, stronger effect = higher value. The essentials:
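Strain: cln2 rad14 yeast, altered in cell cycle control and DNA damage repair. Read-out: growth inhibition vs vehicle.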

Assay [5] in a line: NCI Yeast Anticancer Drug Screen. Data for the bub3 strain (AID 167). The following applies: S. cerevisiae bub3 mutant strain, stronger effect = higher value. The procedure, abridged:
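Steps: expose the mutant yeast strain to compound; grow alongside vehicle-treated cultures; measure growth; express inhibition against the vehicle cultures.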

Assay [6] in a line: NCI Yeast Anticancer Drug Screen. Data for the mlh1 rad18 strain (AID 175). The following applies: S. cerevisiae mlh1 rad18 strain growth inhibition, stronger effect = higher value. The procedure, abridged:
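A repair-deficient yeast strain is exposed to test compound, and growth is scored relative to vehicle-treated controls.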

Where [7] appears, read: at 5.0 µM (retest, dose inferred, filed as 0.5).
Setting [8] is: at 50.0 µM (retest, dose inferred, filed as 5.0).

For `Cc1cccc2c(=O)c3ccccc3oc12`, the growth inhibition in assay [1] (setting [7]) is 5%; in assay [1] (setting [8]), 42%; in assay [1] (at 50.0 µM) it was 47.5%; in assay [2] (setting [7]), 2%; in assay [2] (setting [8]), 11%; in assay [2] (at 50.0 µM), 17.2%. In addition, the growth inhibition is -1% in assay [3] (setting [7]); 18% in assay [3] (setting [8]); 15.4% in assay [3] (at 50.0 µM); 12% in assay [4] (setting [7]); -1% in assay [4] (setting [8]); -63.5% in assay [4] (at 50.0 µM). Also, the growth inhibition in assay [5] (setting [7]) was 9%; in assay [5] (setting [8]), 19%; in assay [5] (at 50.0 µM), 14.5%; in assay [6] (setting [7]), 9%; in assay [6] (setting [8]), 11%; in assay [6] (at 50.0 µM), 3.5%.

As to `CC[C@@H]1O[C@@H]([C@@H]2CC[C@](O)([C@]3(C)CC[C@@H]([C@@H](C)[C@@]4(O)CC[C@H](C)[C@@H](C[C@@]5(O)O[C@@H]([C@@H](C)[C@H](O)C[C@H]6CC[C@H](C)[C@@H]([C@@H](C)C(=O)O)O6)CC[C@@H]5C)O4)O3)O2)CC[C@@]1(C)O`, the growth inhibition in assay [1] (setting [7]) is 10%; in assay [1] (setting [8]) it was 90% (active); in assay [1] (at 50.0 µM), 88.4% (active); in assay [2] (setting [7]) it was 34%; in assay [2] (setting [8]) it was 94% (active); in assay [2] (at 50.0 µM), 90.2% (active). Moreover, the growth inhibition in assay [3] (setting [7]) is -9%; in assay [3] (setting [8]) it was 92% (active); in assay [3] (at 50.0 µM), 89.2% (active); in assay [4] (setting [7]) it was 58%; in assay [4] (setting [8]), 92% (active); in assay [4] (at 50.0 µM) it was 88.2% (active). Moreover, the growth inhibition is -14% in assay [5] (setting [7]); 93% (active) in assay [5] (setting [8]); 87.2% (active) in assay [5] (at 50.0 µM); -18% in assay [6] (setting [7]); 93% (active) in assay [6] (setting [8]); 87.7% (active) in assay [6] (at 50.0 µM).

Regarding `Cc1ccc(O)c(C(C)c2ccccc2)c1` (stereo not given), the growth inhibition in assay [1] (setting [7]) is 6%; in assay [1] (setting [8]), 97% (active); in assay [1] (at 50.0 µM) it was 99.2% (active); in assay [2] (setting [7]) it was -20%; in assay [2] (setting [8]), 99% (active); in assay [2] (at 50.0 µM), 99.6% (active). For the same compound, the growth inhibition in assay [3] (setting [7]) was -3%; in assay [3] (setting [8]) it was 97% (active); in assay [3] (at 50.0 µM), 98.8% (active); in assay [4] (setting [7]) it was -8%; in assay [4] (setting [8]), 96% (active); in assay [4] (at 50.0 µM), 98.8% (active). Also, the growth inhibition in assay [5] (setting [7]) was 21%; in assay [5] (setting [8]) it was 98% (active); in assay [5] (at 50.0 µM) it was 98.8% (active); in assay [6] (setting [7]) it was 2%; in assay [6] (setting [8]) it was 98% (active); in assay [6] (at 50.0 µM), 99.1% (active).

On to `C1CCC(CCCCc2nn[nH]n2)CC1`, for which the growth inhibition in assay [1] (setting [7]) was 0%; in assay [1] (setting [8]), 98% (active); in assay [1] (at 50.0 µM), 99.1% (active); in assay [2] (setting [7]), -30%; in assay [2] (setting [8]), 97% (active); in assay [2] (at 50.0 µM), 99.3% (active). The growth inhibition in assay [3] (setting [7]) was -1%; in assay [3] (setting [8]), 96% (active); in assay [3] (at 50.0 µM), 99% (active); in assay [4] (setting [7]), 0%; in assay [4] (setting [8]), 99% (active); in assay [4] (at 50.0 µM) it was 98.3% (active). In addition, the growth inhibition in assay [5] (setting [7]) is -6%; in assay [5] (setting [8]), 97% (active); in assay [5] (at 50.0 µM), 99.3% (active); in assay [6] (setting [7]), -7%; in assay [6] (setting [8]), 97% (active); in assay [6] (at 50.0 µM) it was 99% (active).

For the compound `CCCC(CCC)NCCOC(=O)C(CC)c1ccccc1` (stereo not given), the growth inhibition is 3% in assay [1] (setting [7]); 42% in assay [1] (setting [8]); 88% (active) in assay [1] (at 50.0 µM); -5% in assay [2] (setting [7]); 23% in assay [2] (setting [8]); 15.9% in assay [2] (at 50.0 µM). The growth inhibition was 12% in assay [3] (setting [7]); 63% in assay [3] (setting [8]); 88.3% (active) in assay [3] (at 50.0 µM); -35% in assay [4] (setting [7]); 62% in assay [4] (setting [8]); 55.9% in assay [4] (at 50.0 µM). Also, the growth inhibition is 7% in assay [5] (setting [7]); 75% (active) in assay [5] (setting [8]); 49.6% in assay [5] (at 50.0 µM); 4% in assay [6] (setting [7]); 47% in assay [6] (setting [8]); 75% (active) in assay [6] (at 50.0 µM).

On to `NC(Cc1ccc(O)cc1O)C(=O)O` (stereo not given), for which the growth inhibition in assay [1] (setting [7]) was 0%; in assay [1] (setting [8]) it was 2%; in assay [1] (at 50.0 µM) it was 7.7%; in assay [2] (setting [7]), 0%; in assay [2] (setting [8]), -1%; in assay [2] (at 50.0 µM) it was 31%. The growth inhibition in assay [3] (setting [7]) was -1%; in assay [3] (setting [8]), -4%; in assay [3] (at 50.0 µM), -7%; in assay [4] (setting [7]) it was 2%; in assay [4] (setting [8]) it was -2%; in assay [4] (at 50.0 µM), 74.9% (active). Besides, the growth inhibition in assay [5] (setting [7]) is 5%; in assay [5] (setting [8]), -4%; in assay [5] (at 50.0 µM) it was 3.55%; in assay [6] (setting [7]) it was -1%; in assay [6] (setting [8]), -1%; in assay [6] (at 50.0 µM), 16.4%.

Turning to `CCC(/C=C/c1ccccc1)=N\Nc1ccccc1`, the growth inhibition in assay [1] (setting [7]) is 11%; in assay [1] (setting [8]), 89% (active); in assay [1] (at 50.0 µM), 47.7%; in assay [2] (setting [7]), -10%; in assay [2] (setting [8]) it was 83% (active); in assay [2] (at 50.0 µM), 79% (active). The growth inhibition in assay [3] (setting [7]) was 1%; in assay [3] (setting [8]), 91% (active); in assay [3] (at 50.0 µM), 34.1%; in assay [4] (setting [7]) it was -27%; in assay [4] (setting [8]), 76% (active); in assay [4] (at 50.0 µM), -12.3%. Moreover, the growth inhibition is -15% in assay [5] (setting [7]); 90% (active) in assay [5] (setting [8]); 87.3% (active) in assay [5] (at 50.0 µM); -13% in assay [6] (setting [7]); 95% (active) in assay [6] (setting [8]); 74.4% (active) in assay [6] (at 50.0 µM).

For `CC(=O)NCC1OC2COC(c3ccccc3)OC2C(NC(=O)c2ccccc2)C1OC(=O)c1ccccc1` (stereo not given), the growth inhibition was 15% in assay [1] (setting [7]); 10% in assay [1] (setting [8]); 22.4% in assay [1] (at 50.0 µM); 15% in assay [2] (setting [7]); 10% in assay [2] (setting [8]); 11.8% in assay [2] (at 50.0 µM). The growth inhibition in assay [3] (setting [7]) is -11%; in assay [3] (setting [8]) it was -13%; in assay [3] (at 50.0 µM), 2.3%; in assay [4] (setting [7]), 6%; in assay [4] (setting [8]), -15%; in assay [4] (at 50.0 µM), 6.7%. Further, the growth inhibition in assay [5] (setting [7]) is 8%; in assay [5] (setting [8]), 5%; in assay [5] (at 50.0 µM), 7.55%; in assay [6] (setting [7]) it was 15%; in assay [6] (setting [8]), 9%; in assay [6] (at 50.0 µM), 91.3% (active).

In the case of `CSC(=S)SC(SC)S(C)(=O)=O` (stereo not given), the growth inhibition in assay [1] (setting [7]) was -7%; in assay [1] (setting [8]), 0%; in assay [1] (at 50.0 µM), 98.5% (active); in assay [2] (setting [7]), -5%; in assay [2] (setting [8]) it was -3%; in assay [2] (at 50.0 µM), 99.7% (active). Further, the growth inhibition in assay [3] (setting [7]) was -5%; in assay [3] (setting [8]), -16%; in assay [3] (at 50.0 µM) it was 99.3% (active); in assay [4] (setting [7]) it was 1%; in assay [4] (setting [8]) it was 2%; in assay [4] (at 50.0 µM), 99.1% (active). The growth inhibition was -5% in assay [5] (setting [7]); -11% in assay [5] (setting [8]); 99.5% (active) in assay [5] (at 50.0 µM); -8% in assay [6] (setting [7]); -9% in assay [6] (setting [8]); 99.3% (active) in assay [6] (at 50.0 µM).

For `Cn1ncc2c(NCc3ccc(Cl)cc3)nc(Cl)nc21`, the growth inhibition in assay [1] (setting [7]) is 7%; in assay [1] (setting [8]) it was 97% (active); in assay [1] (at 50.0 µM) it was 98.2% (active); in assay [2] (setting [7]), -1%; in assay [2] (setting [8]) it was 98% (active); in assay [2] (at 50.0 µM), 96.5% (active). The growth inhibition in assay [3] (setting [7]) is 8%; in assay [3] (setting [8]), 97% (active); in assay [3] (at 50.0 µM), 98% (active); in assay [4] (setting [7]), 2%; in assay [4] (setting [8]) it was 95% (active); in assay [4] (at 50.0 µM), 99.2% (active). Besides, the growth inhibition in assay [5] (setting [7]) is 2%; in assay [5] (setting [8]) it was 97% (active); in assay [5] (at 50.0 µM), 98.9% (active); in assay [6] (setting [7]), 0%; in assay [6] (setting [8]), 97% (active); in assay [6] (at 50.0 µM), 98.5% (active).
